Consider 34 compounds from PubChem BioAssay AID434927 (Sanford-Burnham Center for Chemical Genomics, 2010).

The structures appear in SMILES notation. The source made the active and inactive calls.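 Rule for the calls: active = inhibition above about 23% in any of six single-dose repeats (limit read from the data); inactive = the rest.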

The target of this assay is Intestinal-type alkaline phosphatase (Homo sapiens) (UniProt P09923). Briefly: suppression of intestinal alkaline phosphatase activity – biochemical, luminescence, single concentration, uHTS hits, confirmation (AID 434927).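 Note: plate controls were DMSO wells with enzyme for no effect and wells lacking enzyme for full effect.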 The following applies: purified human IAP, CDP-Star luminescence, 30 min; at 8.3 µM; hits give high values.
Sequence of Intestinal-type alkaline phosphatase (Homo sapiens) (P09923 whole entry, looked up): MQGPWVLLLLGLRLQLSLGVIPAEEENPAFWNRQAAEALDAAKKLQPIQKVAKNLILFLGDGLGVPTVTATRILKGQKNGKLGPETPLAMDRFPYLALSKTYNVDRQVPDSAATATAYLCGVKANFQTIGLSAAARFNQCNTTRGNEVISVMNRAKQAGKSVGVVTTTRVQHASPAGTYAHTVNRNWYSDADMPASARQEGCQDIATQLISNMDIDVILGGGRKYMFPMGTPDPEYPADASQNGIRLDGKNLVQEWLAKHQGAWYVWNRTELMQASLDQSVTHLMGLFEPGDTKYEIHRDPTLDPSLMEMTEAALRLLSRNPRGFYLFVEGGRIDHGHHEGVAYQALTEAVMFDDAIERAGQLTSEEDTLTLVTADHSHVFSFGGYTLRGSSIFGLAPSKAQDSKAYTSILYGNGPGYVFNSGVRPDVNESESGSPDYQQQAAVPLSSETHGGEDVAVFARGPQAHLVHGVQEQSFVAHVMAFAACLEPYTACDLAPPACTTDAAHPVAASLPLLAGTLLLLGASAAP
What is called inhibition is the relative decrease from the control value, in per cent. On to `NC(=O)c1ccc(NC(=O)C2CCCC2)cc1`, for which the inhibition is -40.2% (inactive).
The result for `CCn1c(C)nc2cc(C(=O)N/N=C/c3cccc(O)c3O)ccc21` reads -42.9% (inactive).
The result for `CCn1cnc2sc(C(=O)O)c(C)c2c1=O` reads 64% (active); that for `O=C(O)C1OC(Oc2c(-c3ccc(O)c(O)c3)oc3cc(O)cc(O)c3c2=O)C(O)C(O)C1O` (centres undefined), 32.1% (active); that for `NC(CO)C(=O)NNCc1ccc(O)c(O)c1O` (centres undefined), -60.9% (inactive).
As for `CCOC(=O)c1cnc(SCC(=O)c2ccccc2)nc1N`, the inhibition is -436% (inactive).
As to `Cc1ccc(S(=O)(=O)NCCC(=O)NNC(=O)COc2ccc(Br)cc2)cc1C`, the inhibition is 41% (active).
As to `COc1ccc2nc3cc(Cl)ccc3c(Nc3cc(CN4CCCC4)c(O)c(CN4CCCC4)c3)c2n1`, the inhibition is -60.1% (inactive).
For `O=C(COc1ccccc1Cl)N1CCN(c2ccc([N+](=O)[O-])c(N3CCCCC3)c2)CC1`, the inhibition is -60.9% (inactive).
To `Cc1ccc2c(c1)nnc1nnc(SCC(=O)O)n12` belongs 33.9% (active).
Take `COc1ccc(C(=O)Nc2cccc3c2C(=O)NC3=O)cc1S(=O)(=O)N1CCOCC1`: the inhibition was -85.1% (inactive).
In the case of `COc1cccc(/C=N\NC(=O)C2=NNC(=O)C2C)c1O` (centres undefined), the inhibition was 34.8% (active).
On to `COc1ccccc1C1CN(c2ccccc2)N=C1c1cccs1` (centres undefined), for which the inhibition is -128% (inactive).
As for `O=C(NCCCN1CCOCC1)c1ccc2c(c1)N(Cc1ccc(Cl)cc1)C(=O)c1ccccc1S2=O` (centres undefined), the inhibition was -47.5% (inactive).
In the case of `N#Cc1cc(Oc2ccccc2)c(-n2nnc3ccccc32)cc1C#N`, the inhibition is 40.7% (active).
As for `CN(C)c1ccc(N=Nc2ccccc2Br)cc1`, the inhibition is -104% (inactive).
The result for `COC(=O)CN1C(=O)C(O)(CC(=O)c2ccc(C)cc2)c2ccccc21` (centres undefined) reads 45.9% (active); that for `O=C(NC(=S)NNC(=O)c1ccccc1O)c1ccc(F)cc1`, 62.4% (active).
With `Cc1cccc(NS(=O)(=O)c2cccc(C(=O)NNC(=O)c3ccccc3O)c2)c1`, the inhibition is 29.2% (active).
The result for `COc1ccccc1C1=NN(C2=NN=C(N)Cc3ncnn32)C(O)(C(F)(F)F)C1` (centres undefined) reads 45.2% (active).
For `Cc1ccc(NC(=O)c2ccncc2)cc1[N+](=O)[O-]`, the inhibition is 53.7% (active).
On to `COc1ccccc1CNC(=O)CN(c1ccc(C)cc1)S(=O)(=O)c1c(C)noc1C`, for which the inhibition was 32.5% (active).
The result for `COC(=O)c1ccccc1-c1c2ccc(=N)cc-2oc2cc(N)ccc12` reads 34.6% (active); that for `CC1C(=O)NN=C1C(=O)N/N=C\c1ccc(O)cc1O` (centres undefined), -78.7% (inactive).
For the compound `CCCn1c(/C=C/c2ccccc2)nc2ccccc21`, the inhibition was 36.8% (active).
Consider `CCOc1ccc(/C=N/NC(=O)c2[nH]ncc2Br)c(O)c1`, for which the inhibition was -294% (inactive).
Regarding `CSCCC(NS(=O)(=O)c1ccccc1F)C(=O)NNC(=O)c1csc(N2CCOCC2)n1` (centres undefined), the inhibition was 72.3% (active).
Turning to `O=C(O)c1ccccc1C(=O)Nc1cc(-c2ccccc2)[nH]n1`, the inhibition is 61.7% (active).
`CCC1CCCCN1C1Sc2ccc(C(=O)OC)cc2NC1=O` (centres undefined): the inhibition was -69.1% (inactive).
Turning to `CC(=O)Nc1cccc(C(=O)NNC(=O)c2n[nH]c(=O)c3ccccc23)c1`, the inhibition is -125% (inactive).
The result for `O=C(N/N=C/c1c(O)ccc2ccccc12)c1[nH]ncc1Br` reads 42.8% (active).
In the case of `CCOc1ccc(CC(=O)NNC(=S)NC2CCCCC2)cc1OCC`, the inhibition was -79.5% (inactive).
With `Cc1ccc(-n2ncc3c(NNC(=O)c4ccco4)ncnc32)cc1C`, the inhibition is 41.4% (active).
Consider `Cc1cc(Br)ccc1SCC(=O)OC/C(O)=C(\C#N)c1nc2ccccc2[nH]1`, for which the inhibition was -67.4% (inactive).
